# Assay results as given in PubChem BioAssay.
# Calls of active or inactive are those of the source. Rule as the data show it, unless noted: active = inhibition above about 80%; inactive = the rest.
# Experiments:
# [1] = LFS_MB_P medulloblastoma growth inhibition, cell-based, chromothripsis tumors, cisplatin or BGB combos (AID 1671449); conditions: LFS_MB_P medulloblastoma cells;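 also: cells exposed for 96 hours; 0% = vehicle DMSO and 100% = killing by high DMSO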
# [2] = HDN33 neuroblastoma growth inhibition, cell-based, chromothripsis tumors, cisplatin or BGB combos (AID 1671450); conditions: HDN33 neuroblastoma cells, stronger effect = higher value;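 also: cells exposed to compound for four days; 0% = vehicle DMSO and 100% = cell killing by high DMSO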
# [3] = ICB984 medulloblastoma cell growth inhibition, synergistic combos for chromothripsis tumors, cisplatin or BGB combos (AID 1671451; call rule not given here;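 also: cells exposed for 96 hours before readout; 0% = vehicle DMSO and 100% = killing by high DMSO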); conditions: ICB984 medulloblastoma cells, drug combinations, stronger effect = higher value
# [4] = LFS_MB_1R medulloblastoma cell growth inhibition, synergistic combos for chromothripsis tumors, cisplatin or BGB combos (AID 1671452); conditions: LFS_MB_1R medulloblastoma cells, stronger effect = higher value;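 also: cells exposed for 96 hours before readout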
# [5] = HTB85 osteosarcoma cell growth inhibition, synergistic combos for chromothripsis tumors, BGB or cisplatin IC20 combos (AID 1671453); conditions: HTB85 osteosarcoma cells, drug combinations, stronger effect = higher value;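 also: cells exposed for 96 hours before readout; 0% = vehicle DMSO and 100% = high DMSO killing control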
# [6] = CRL2098 osteosarcoma cell growth inhibition, synergistic combos for chromothripsis tumors, BGB or cisplatin IC20 combos (AID 1671454); conditions: CRL2098 osteosarcoma cells, drug combinations, stronger effect = higher value;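 also: cells exposed for 96 h before readout; 0% = vehicle DMSO and 100% = killing by high DMSO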
# [7] = HD-MB03 medulloblastoma cell growth inhibition, synergistic combos for chromothripsis tumors, BGB or cisplatin IC20 combos (AID 1671455; in the data active = inhibition above about 83%;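 also: 0% = vehicle DMSO and 100% = high DMSO as cytotoxic control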); conditions: HD-MB03 medulloblastoma cells, stronger effect = higher value
# [8] = UWB1.289 ovarian carcinoma cell growth inhibition, synergistic combos for chromothripsis tumors, BGB or cisplatin combos (AID 1671456); conditions: UWB1.289 ovarian carcinoma cells, stronger effect = higher value;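 also: cells exposed to compound for four days; 0% = vehicle DMSO and 100% = killing by high DMSO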
# [9] = LFS_MB_2R medulloblastoma cell growth inhibition, synergistic combos for chromothripsis tumors, cisplatin combos (AID 1671457); conditions: LFS_MB_2R medulloblastoma cells, stronger effect = higher value;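 also: cells exposed to compound for four days before readout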
# [10] = MDA-MB-436 breast carcinoma cell growth inhibition, synergistic combos for chromothripsis tumors, BGB or cisplatin combos (AID 1671458; call rule not given here;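 also: cells exposed for 96 hours; 0% = vehicle DMSO and 100% = killing by high DMSO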); conditions: MDA-MB-436 breast carcinoma growth inhibition, drug combinations, stronger effect = higher value
# [11] = UWB1.289_BRCA1 ovarian cancer growth, cell-based, BGB or cisplatin combinations (AID 1671459); conditions: UWB1.289 BRCA1 ovarian carcinoma, drug combinations, stronger effect = higher value
# [12] = human astrocyte viability loss, single and combined drugs, cytotoxicity control for chromothriptic childhood tumor combination screen, cell-based, BGB or cisplatin IC20 combos (AID 1671460); conditions: Human astrocytes, drug combinations, stronger effect = higher value;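 also: cells exposed to compounds for 96 hours before viability readout; 0% = vehicle and 100% = killing control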
# [13] = growth inhibition of BT084 medulloblastoma cells, cell-based, ICGC_MB145, cisplatin and BGB IC40 combos (AID 1671461); conditions: drug combinations, stronger effect = higher value;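 also: cells exposed to drugs for 96 hours; 0% = vehicle DMSO and 100% = high DMSO full killing control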
# [14] = growth inhibition of RCMB18 medulloblastoma cells, cell-based, cisplatin and BGB IC40 combos (AID 1671462); conditions: stronger effect = higher value;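 also: cells exposed to compound for four days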
# [15] = growth inhibition of CRL1545 osteosarcoma cells, cell-based, cisplatin and BGB IC20 combos (AID 1671464); conditions: stronger effect = higher value;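 also: cells exposed to compound for 96 hours before readout; 0% = vehicle DMSO and 100% = high DMSO killing control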
# [16] = at 0.5 µM, stronger effect = higher value
# [17] = measured here: combination with BGB IC20, at 0.005 µM
# [18] = measured here: combination with BGB IC40, at 0.005 µM
# [19] = measured here: combination with BGB IC40, at 0.05 µM
# [20] = measured here: combination with cisplatin, at 0.5 µM, stronger effect = higher value
# [21] = measured here: combination with cisplatin, at 5 µM, stronger effect = higher value
# [22] = measured here: with BGB IC20 combination, at 0.5 µM
# [23] = measured here: with cisplatin IC20 combination, at 0.5 µM
# [24] = measured here: 5 uM single agent, at 5 µM
# [25] = measured here: combination with cisplatin, at 0.5 µM
# [26] = measured here: combination with cisplatin, at 5 µM
# [27] = measured here: with BGB IC20, at 0.5 µM
# [28] = measured here: with BGB IC20, at 5 µM
# [29] = measured here: with cisplatin IC20, at 0.5 µM
# [30] = measured here: with cisplatin IC20, at 5 µM
# [31] = measured here: combination with BGB at IC20, at 0.5 µM
# [32] = measured here: combination with cisplatin at IC20, at 0.5 µM
# [33] = measured here: combo with BGB at IC20, at 0.5 µM
# [34] = measured here: combo with cisplatin at IC20, at 0.5 µM
# [35] = measured here: inhibition with BGB combination, at 0.05 µM
# [36] = measured here: inhibition with cisplatin combination, at 0.05 µM
# [37] = measured here: BGB combination, at 0.5 µM
# [38] = measured here: BGB combination, at 5 µM
# [39] = measured here: cisplatin combination, at 0.5 µM
# [40] = measured here: cisplatin combination, at 5 µM
# [41] = BGB combination, concentration series, at 5 µM
# [42] = cisplatin combination, concentration series, at 5 µM
# [43] = measured here: combo with BGB IC20, at 0.5 µM
# [44] = measured here: combo with cisplatin IC20, at 0.5 µM
# [45] = cisplatin combination, at 0.5 µM
# [46] = measured here: BGB IC40 combination 0.05 uM, at 0.05 µM
# [47] = measured here: BGB IC40 combination, at 0.05 µM
smiles,measurement,setting,value
CCC(C)C(=O)OC1CC(C)C=C2C=CC(C)C(CCC3CC(O)CC(=O)O3)C21 (stereo unspecified),inhibition,[1]; [16],-40.1% (inactive)
same,inhibition,[1]; [17],-11.8%
same,inhibition,[1]; [18],-21.9%
same,inhibition,[1]; [19],-1.78%
same,inhibition,[1]; [20],-46.1%
same,inhibition,[1]; [21],-44.5%
same,inhibition,"[2]; BGB combo, at 5 µM",63.1%
same,inhibition,[2]; at 0.5 µM,21.8% (inactive)
same,inhibition,"[2]; cisplatin combo, at 5 µM",52.4%
same,inhibition,[2]; [22],26.6%
same,inhibition,[2]; [23],11.5%
same,inhibition,"[2]; single agent, at 5 µM",65.1%
same,inhibition,"[3]; BGB IC20 combo, at 0.005 µM",0.285%
same,inhibition,"[3]; BGB IC40 combo, at 0.005 µM",16.8%
same,inhibition,"[3]; BGB IC40 combo, at 0.05 µM",20.5%
same,inhibition,[3]; at 0.5 µM,-5.66% (inactive)
same,inhibition,"[3]; cisplatin combo, at 0.05 µM",20.5%
same,inhibition,"[3]; cisplatin combo, at 0.5 µM",-11.6%
same,inhibition,"[3]; cisplatin combo, at 5 µM",-5.67%
same,inhibition,[3]; [24],-12.3%
same,inhibition,[4]; at 0.5 µM,22% (inactive)
same,inhibition,[4]; [19],-11%
same,inhibition,[4]; [25],12.3%
same,inhibition,[4]; [26],12%
same,inhibition,[5]; at 0.5 µM,-1.62% (inactive)
same,inhibition,[5]; [27],-18.6%
same,inhibition,[5]; [28],74.3%
same,inhibition,[5]; [29],-1.27%
same,inhibition,[5]; [30],74.6%
same,inhibition,"[5]; single agent, at 5 µM",73.5%
same,inhibition,[6]; at 0.5 µM,-29.5% (inactive)
same,inhibition,[6]; [31],-33%
same,inhibition,[6]; [32],-19.4%
same,inhibition,[7]; at 0.5 µM,30.1% (inactive)
same,inhibition,[7]; [33],26.5%
same,inhibition,[7]; [34],26.8%
same,inhibition,[8]; at 0.5 µM,5.25% (inactive)
same,inhibition,[8]; [35],-16.1%
same,inhibition,[8]; [36],5.33%
same,inhibition,[9]; at 0.5 µM,-20.3% (inactive)
same,inhibition,[9]; [25],-23.3%
same,inhibition,[9]; [26],-7.2%
same,inhibition,[10]; at 0.5 µM,-16.4% (inactive)
same,inhibition,[10]; [37],-18.4%
same,inhibition,[10]; [38],-6.45%
same,inhibition,[10]; [39],-23%
same,inhibition,[10]; [40],8.95%
same,inhibition,[11]; [41],23.4%
same,inhibition,[11]; at 0.5 µM,3.85% (inactive)
same,inhibition,[11]; [42],29.3%
same,inhibition,[12]; at 0.5 µM,-9.68% (inactive)
same,inhibition,[12]; [43],-8.02%
same,inhibition,[12]; [44],-11.2%
same,inhibition,[13]; at 0.5 µM,6.42% (inactive)
same,inhibition,[13]; [45],24.4%
same,inhibition,"[13]; cisplatin combination, at 5 µM",33.2%
same,inhibition,[13]; [46],4.47%
same,inhibition,"[13]; single agent, at 5 µM",25.9%
same,inhibition,[14]; at 0.5 µM,1.38% (inactive)
same,inhibition,"[14]; cisplatin combo, at 5 µM",4.72%
same,inhibition,[14]; [47],-3.68%
same,inhibition,[14]; [25],2.71%
same,inhibition,"[14]; single agent, at 5 µM",8.59%
same,inhibition,[15]; at 0.5 µM,4.53% (inactive)
same,inhibition,[15]; [22],12.6%
same,inhibition,[15]; [23],0.492%
same,inhibition,"[15]; single agent, at 0.05 µM",-12.7%
same,inhibition,"[15]; single agent, at 5 µM",11.3%
CC(C)C(=O)SCCCCCCC(=O)Nc1nc(-c2ccccc2)cs1,inhibition,[1]; [16],-25.8% (inactive)
same,inhibition,[1]; [17],-14.6%
same,inhibition,[1]; [18],-57.5%
same,inhibition,[1]; [19],-33.9%
same,inhibition,[1]; [20],-38.9%
same,inhibition,[1]; [21],85.2%
same,inhibition,"[2]; BGB combo, at 5 µM",48.9%
same,inhibition,[2]; at 0.5 µM,6.91% (inactive)
same,inhibition,"[2]; cisplatin combo, at 5 µM",45.1%
same,inhibition,[2]; [22],1.56%
same,inhibition,[2]; [23],14.6%
same,inhibition,"[2]; single agent, at 5 µM",57.6%
same,inhibition,"[3]; BGB IC20 combo, at 0.005 µM",16.1%
same,inhibition,"[3]; BGB IC40 combo, at 0.005 µM",-25.2%
same,inhibition,"[3]; BGB IC40 combo, at 0.05 µM",31.3%
same,inhibition,[3]; at 0.5 µM,-31.1% (inactive)
same,inhibition,"[3]; cisplatin combo, at 0.05 µM",28%
same,inhibition,"[3]; cisplatin combo, at 0.5 µM",-33.4%
same,inhibition,"[3]; cisplatin combo, at 5 µM",-7.7%
same,inhibition,[3]; [24],4.47%
same,inhibition,[4]; at 0.5 µM,-22% (inactive)
same,inhibition,[4]; [19],-72.1%
same,inhibition,[4]; [25],-44.8%
same,inhibition,[4]; [26],68.5%
same,inhibition,[5]; at 0.5 µM,-4.36% (inactive)
same,inhibition,[5]; [27],2.11%
same,inhibition,[5]; [28],19%
same,inhibition,[5]; [29],-21.4%
same,inhibition,[5]; [30],38.3%
same,inhibition,"[5]; single agent, at 5 µM",22.2%
same,inhibition,[6]; at 0.5 µM,-30.2% (inactive)
same,inhibition,[6]; [31],-44.3%
same,inhibition,[6]; [32],-19.3%
same,inhibition,[7]; at 0.5 µM,4.11% (inactive)
same,inhibition,[7]; [33],5.74%
same,inhibition,[7]; [34],11.7%
same,inhibition,[8]; at 0.5 µM,5.55% (inactive)
same,inhibition,[8]; [35],-30.6%
same,inhibition,[8]; [36],-3.57%
same,inhibition,[9]; at 0.5 µM,-13.4% (inactive)
same,inhibition,[9]; [25],-25.2%
same,inhibition,[9]; [26],54.7%
same,inhibition,[10]; at 0.5 µM,-7.93% (inactive)
same,inhibition,[10]; [37],-9.46%
same,inhibition,[10]; [38],10.2%
same,inhibition,[10]; [39],-23.5%
same,inhibition,[10]; [40],18.2%
same,inhibition,[11]; [41],37.8%
same,inhibition,[11]; at 0.5 µM,9.48% (inactive)
same,inhibition,[11]; [42],66.2%
same,inhibition,[12]; at 0.5 µM,31.1% (inactive)
same,inhibition,[12]; [43],34.6%
same,inhibition,[12]; [44],18.5%
same,inhibition,[13]; at 0.5 µM,-9.26% (inactive)
same,inhibition,[13]; [45],-8.48%
same,inhibition,"[13]; cisplatin combination, at 5 µM",42.4%
same,inhibition,[13]; [46],-39.7%
same,inhibition,"[13]; single agent, at 5 µM",71.8%
same,inhibition,[14]; at 0.5 µM,-9.74% (inactive)
same,inhibition,"[14]; cisplatin combo, at 5 µM",41%
same,inhibition,[14]; [47],12.2%
same,inhibition,[14]; [25],-9.58%
same,inhibition,"[14]; single agent, at 5 µM",36.3%
same,inhibition,[15]; at 0.5 µM,33.1% (inactive)
same,inhibition,[15]; [22],24.9%
same,inhibition,[15]; [23],36.2%
same,inhibition,"[15]; single agent, at 0.05 µM",0.931%
same,inhibition,"[15]; single agent, at 5 µM",46.6%
